# Assay results taken from PubChem BioAssay (Tox21).
# Values joined by “and” are separate entries in the source; they are usually repeats but may differ in a detail not shown here. Identical values can stand only once. Results filed as inconclusive are left out. A call without a number means that no potency is given here. Some structures have more than one record in an assay (separate samples or runs), and their calls can disagree. Active and inactive are the calls of the source. Calls come from the whole dose curve; as a rule, active = well fitted activation curve with a large enough effect in the repeat runs; inconclusive = weak or mixed curves; inactive = flat fitted curve, though single readings scatter.
# Assay: A CellTox Green Cytotoxicity Assay to monitor cytotoxicity in HepG2 cells - 8 hour (AID 1224890); note: nearly all actives have a fitted effect of over 45% in size
# Settings: CellTox Green fluorescence; series mostly up to 76.8 µM; cytotoxicity increase: at the top concentration
# Description: National Center for Advancing Translational Sciences [NCATS]
# NIH Chemical Genomics Center [NCGC]
# U.S. Environmental Protection Agency [EPA]
# National Institutes of Environmental Health Sciences [NIEHS]
# National Toxicology Program [NTP]
# Cell-based models are critical for drug discovery. Determining the natural cytotoxic effects resulting from test compounds is an essential research activity. A CellTox Green Cytotoxicity Assay to monitor cytotoxicity in real time of continues cell culture during 40 hours of the compound treatment was used to screen Tox21 10K library compounds in HepG2 cells. CellTox Green Cytotoxicity Assay is a nonlytic, homogeneous, biofluorescent method to measure cytotoxicity in cell culture after experimental manipulation. The assay system uses a proprietary asymmetric cyanine dye that is excluded from viable cells but preferentially stains the dead cell's DNA. […] Viable cells produce no appreciable increases in fluorescence. Therefore, the fluorescence signal produced by the binding interaction with dead cell DNA is proportional to cytotoxicity.
# The mixture of HepG2 cell suspension and reagents were dispensed at 600cells/6 ul/well in 1536-well tissue culture treated black solid bottom plates using a Multidrop dispenser. After the assay plates were incubated at a 37 C/5% CO2 incubator for 5 hours, 23 nL of compounds dissolved in DMSO, positive and negative controls was transferred to the assay plate by a pintool work station. The plates were incubated at 37 C for 40 hours. The fluorescence intensity were measured at 0h, 8h, 16h, 24h, 32h and 40h time points using ViewLux plate reader during compound treatment.
# Potency is the fitted concentration of half-maximal effect.
SMILES,Potency,cytotoxicity increase
CC(C)COC(=O)c1ccccc1C(=O)OCC(C)C,inactive,
C[N+](C)(C)CC(=O)[O-],inactive,
CCOS(=O)(=O)OCC,inactive,
C[N+](C)(C)CC(=O)O,inactive,
CN(C)P(=O)(N(C)C)N(C)C,inactive,
CN(C)c1nc(=O)n(C2CCCCC2)c(=O)n1C,inactive,
CCCCSP(=O)(SCCCC)SCCCC,inactive,
CCC[CH2][Sn]([Cl])([CH2]CCC)[CH2]CCC,3.47 µM (active) and 1.95 µM (active),
CC(C)Nc1nc(Cl)nc(NC(C)C)n1,inactive,
CC(C)=CC1C(C(=O)OCc2cccc(Oc3ccccc3)c2)C1(C)C (stereo not given),inactive,
CC(O)CN(CC(C)O)CC(C)O (stereo not given),inactive,
O=C1CCCO1,inactive,
CC1(C)C(C(=O)OC(C#N)c2cccc(Oc3ccccc3)c2)C1(C)C (stereo not given),inactive,
NC(=O)CN1CCCC1=O,inactive,
O=NN(c1ccccc1)c1ccccc1,inactive,
Oc1ccc(Cl)cc1Cc1ccccc1,inactive and 31.3 µM (active),
CC[n+]1c(-c2ccccc2)c2cc(N)ccc2c2ccc(N)cc21,inactive,
Cc1cccc(N=Nc2ccc(N(C)C)cc2)c1,inactive,
S=c1[nH]c2ccccc2[nH]1,,2.63% (inactive)
CCCCCCCCCC(CC)c1ccc(S(=O)(=O)O)cc1 (stereo not given),inactive and 34.7 µM (active),

SMILES,Potency,cytotoxicity increase
C[C@]12CCC(=O)C=C1CC[C@@H]1[C@@H]2CC[C@@]2(C)[C@H]1CC[C@]2(C)O,22.1 µM (active) and inactive,
O=[N+]([O-])c1ccc(Nc2ccccc2)cc1,inactive,
Cc1cc(Cl)ccc1N=CN(C)C,inactive,
ClC(Cl)(Cl)Br,inactive,
O=C1Nc2ccc(Cl)cc2C(c2ccccc2)=NC1O (stereo not given),inactive,
CCOP(=S)(OCC)OP(=S)(OCC)OCC,inactive,
COc1ccc(O)c(C(C)(C)C)c1,inactive,
O=C1C(Cl)=C(Cl)C(=O)c2ccccc21,15.5 µM (active) and 6.17 µM (active),
OCCOCCO,inactive,
Brc1ccc(Br)cc1,inactive,
CCC[CH2][Sn]([Cl])([Cl])[CH2]CCC,14 µM (active) and 13.8 µM (active),
CC(C)(O)C(=O)Nc1ccc([N+](=O)[O-])c(C(F)(F)F)c1,inactive,
Cc1ccc(N=CN(C)C=Nc2ccc(C)cc2C)c(C)c1,inactive,
Nc1ccc([N+](=O)[O-])cc1N,inactive,
N#Cc1c(Cl)c(Cl)c(Cl)c(C#N)c1Cl,48 µM (active) and 13.8 µM (active),
CCOC(=O)c1ccccc1N,inactive and 49 µM (active),
CC1(C)Cc2cccc(O)c2O1,inactive,
Nc1ccc2ccccc2c1,inactive,
CC1=C(C(=O)Nc2ccccc2)SCCO1,inactive,
CCC1(c2ccc(N)cc2)CCC(=O)NC1=O (stereo not given),inactive,
